A selection: hits, their analogues and other compounds. The true share with any hit is near 10%.
JMJD2A Tudor: JMJD2A Tudor domain (human) inhibition. O75164. AlphaScreen JMJD2A-Tudor / H3K4me3 peptide binding. Potency, µM (highest dose often 114 µM), inactives show at the top dose activity change, negative = inhibition, actives largely listed as inhibitors. actives 4.4% (n = 390,000). AID 504339; further: on the % scale 0 is the no-effect control and ±100 the full control effect; nearly all actives have a fitted effect of over 50% in size
Target sequence (O75164 whole entry, looked up, the tested form may be a part): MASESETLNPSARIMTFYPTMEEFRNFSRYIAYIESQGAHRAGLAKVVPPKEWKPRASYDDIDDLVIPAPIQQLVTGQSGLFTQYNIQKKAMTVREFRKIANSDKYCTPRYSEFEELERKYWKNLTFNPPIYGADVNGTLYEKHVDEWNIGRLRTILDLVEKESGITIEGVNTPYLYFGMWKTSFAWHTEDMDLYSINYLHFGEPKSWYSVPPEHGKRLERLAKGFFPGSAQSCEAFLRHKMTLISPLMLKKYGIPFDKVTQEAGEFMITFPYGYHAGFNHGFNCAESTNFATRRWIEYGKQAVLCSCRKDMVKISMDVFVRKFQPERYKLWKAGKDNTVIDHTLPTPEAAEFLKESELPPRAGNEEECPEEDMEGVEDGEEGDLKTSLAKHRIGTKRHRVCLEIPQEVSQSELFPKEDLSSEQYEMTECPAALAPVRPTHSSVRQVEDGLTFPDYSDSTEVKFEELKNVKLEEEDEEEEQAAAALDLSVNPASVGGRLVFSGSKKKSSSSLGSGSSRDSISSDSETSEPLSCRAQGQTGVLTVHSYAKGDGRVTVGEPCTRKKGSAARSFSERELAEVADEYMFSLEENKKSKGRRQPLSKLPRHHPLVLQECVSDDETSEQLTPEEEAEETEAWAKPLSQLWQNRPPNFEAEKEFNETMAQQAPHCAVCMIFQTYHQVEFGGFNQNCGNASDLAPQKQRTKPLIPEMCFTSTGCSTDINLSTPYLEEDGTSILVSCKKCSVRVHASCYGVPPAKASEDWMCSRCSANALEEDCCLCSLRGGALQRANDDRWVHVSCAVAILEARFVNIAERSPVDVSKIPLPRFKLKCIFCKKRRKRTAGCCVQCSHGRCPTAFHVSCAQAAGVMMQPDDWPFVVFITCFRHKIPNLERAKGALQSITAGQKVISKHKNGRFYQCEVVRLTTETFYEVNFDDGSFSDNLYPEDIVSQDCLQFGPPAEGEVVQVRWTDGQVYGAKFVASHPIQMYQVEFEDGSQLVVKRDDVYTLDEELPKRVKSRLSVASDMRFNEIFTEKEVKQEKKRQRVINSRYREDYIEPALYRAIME
G9a inh: inhibitors of human histone lysine methyltransferase G9a; actives 8.8% (n = 350,000); G9a H3K9 monomethylation, AlphaScreen, 2 h; Potency, µM (doses to about 102 µM), for inactives: at the highest dose activity, negative = inhibition, hits mostly inhibitors; Q96KQ7; AID 504332; further: on the % scale 0 is the no-effect control and ±100 the full control effect; nearly all actives have a fitted effect of over 75% in size
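G9a (20 nM) preincubated 15 min RT with compounds, then 500 nM biotinylated H3K9 peptide and 20 uM SAM added; 2 h RT reaction. Monomethyl-H3K9 product detected by AlphaScreen with anti-H3K9me1 antibody, streptavidin donor and anti-rabbit IgG acceptor beads.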
HP1b binding inh: HP1-beta chromodomain-methylated histone interaction inhibition. AlphaScreen HP1-beta / biotin-H3K9me3 peptide binding. Potency, µM (top dose mostly 114 µM), for the others: top-dose activity change, negative = inhibition, most hits filed as inhibitors. actives 0.56% (n = 390,000); further: nearly all actives have a fitted effect of over 70% in size
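HP1-beta protein (50 nM final) preincubated 30 min at room temperature with biotinylated H3(1-18)K9me3 peptide (50 nM) in PBS pH 7.4, 0.01% Tween-20, then compound added for 30 min. AlphaScreen streptavidin donor/nickel chelate acceptor beads (10 ug/mL final), 30 min dark, luminescence read.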
GLS inh: glutaminase GLS (human) inhibition; GLS enzymatic activity, qHTS titration; O94925; actives 0.21% (n = 410,000); Potency, µM (series often up to 45.5 µM), without a hit: at the top dose activity change, negative = inhibition, hits mostly inhibitors; further: on the % scale 0 is the no-effect control and ±100 the full control effect
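Read-out is an Amplex red fluorescence increase coupled through glutamate oxidase and HRP, measured before and after 30 min room-temperature incubation. hKGA is in 45 mM KH2PO4 (pH 8.2) with 0.02% Tween-20; glutamine added as 1mM solution.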
BAZ2B inh: inhibitors of human BAZ2B bromodomain; actives 4.4% (n = 360,000); AID 504333; Potency, µM (top dose mostly 114 µM), for the others: at the top dose activity change, negative = inhibition, hits mostly inhibitors; AlphaScreen BAZ2B-H3K14Ac peptide displacement; further: on the % scale 0 is the no-effect control and ±100 the full control effect; nearly all actives have a fitted effect of over 60% in size
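In this displacement format the biotinylated H3(5-23) peptide acetylated at Lys14 serves as ligand at 50 nM, with BAZ2B at 50 nM in PBS pH 7.4 containing 0.01% Tween-20. Donor and acceptor beads are 10 ug/mL final.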
* = called active by the depositor; ? = inconclusive; nt = no result shown; [ ] = dose if it differs, or a comment. The call rests on the fitted dose curve; in most records, active means well fitted curve in the direction sought with a large enough effect; inconclusive means small, poorly fitted or top-dose-only effect, or another doubt; inactive means no such curve, though single readings can be large; an effect the other way counts as inactive or inconclusive. Potency means the concentration at half of the fitted maximal effect.

SMILES | JMJD2A Tudor | G9a inh | HP1b binding inh | GLS inh | BAZ2B inh
CC(C)(CCC(=S)N1CCOCC1)C1CCCCC1 | 1% | 8.9µM* | -20% | ? | 2%
CC(=O)c1ccc(C(=O)N2CCc3c([nH]c4ccccc34)C2c2ccccn2)s1 (stereo not given) | ? | ? | 3% | -7% | 35µM*
Cc1[nH]n(-c2ccccc2)c(=S)c1C=Nc1cccc([N+](=O)[O-])c1 | 2.5µM* | nt | -72% | 45% | 22µM*
CNc1ccc(Oc2nc([N+](=O)[O-])nn2C)cc1 | -13% | 50µM* | 31% | 5% | -21%
COC(=O)c1ccc(COc2ccccc2/C=C(\C#N)C(=O)Nc2c(C)cccc2C)cc1 | 1% | 26%[59 µM] | 27% | -7% | 1%
NC(=O)c1cc[n+](CC2=C(C(=O)O)N3C(=O)[C@@H](NC(=O)[C@H](c4ccccc4)S(=O)(=O)[O-])[C@@H]3SC2)cc1 | nt | 5.6µM* | nt | ? | nt
COc1ccccc1N1Cc2ccccc2C1 | 50µM* | 10µM* | 1% | 2% | 56µM*
CCCOc1ccc(-c2nc(C#N)c(N3CCC(C(N)=O)CC3)o2)cc1 | -7% | nt | 19% | -12% | -1%
COc1ccccc1NNC(=O)c1cccnc1Oc1ccccc1 | -15% | 7.1µM* | 12% | ? | 4%
O=C(O)CSc1nnc(Cc2ccccc2)n1-c1ccccc1 | -21% | 11µM* | 44% | 1% | -7%
O=[N+]([O-])c1cc([N+](=O)[O-])c(Oc2cc(Cl)ccc2Cl)cc1NC1CCCCCCC1 | ? | 40µM* | 2% | 0% | ?
COc1ccccc1CC(=O)N1CCN(c2ccc(F)cc2)CC1 | -10% | nt | 20% | -1% | nt
Nc1ccc2nc(CN3CCOCC3)[nH]c2c1 | ? | ? | 35% | 20% | 50µM*
COc1ccc(C(=O)N/N=C/c2ccc(OC)c(CN3CCN(c4ccc(F)cc4)CC3)c2)cc1 | ? | 4%[59 µM] | -12% | 19% | 2%
Oc1ccc(NC(=S)Nc2ccccc2)cc1 | -10% | 50µM* | 19% | ? | -17%
Nc1c(Cl)cc(N=Nc2ccccc2)cc1Cl | 14µM* | nt | ? | -11% | nt
Cc1cccc(-n2c(=O)c3ccccc3n3c(=S)[nH]nc23)c1C | 25µM* | 1.1µM* | -16% | -5% | -15%
COC(=O)N1CCC[C@@]2(CCN(C(=O)Nc3ccccc3)C2)C1 | nt | 1%[12.7 µM] | nt | nt | nt
O=[N+]([O-])c1cccc(/C=N/N=C\c2ccccc2)c1 | -29% | 39% | 34% | 7% | -37%
CCCC[C@H]1CCCO[C@@](C(=O)NCc2ccc(C)o2)(C(F)(F)F)C1 | -16% | nt | 18% | nt | nt
CCc1cccc(C)c1NC(=O)CN(C)S(=O)(=O)c1ccc(-c2ccc(=O)[nH]n2)s1 | -20% | -7% | 28% | -2% | -15%
O=C(/C=C/c1ccccc1)Oc1cccc2cccnc12 | -3% | nt | 58% | -8% | 45µM*
COc1ccc([N+](=O)[O-])cc1NCc1ccccc1 | 42%[57.1 µM] | 97%[59 µM] | 123% | 10% | 22%
O=[S+]([O-])(c1ccc2ncsc2c1)N1CCN([S+](=O)([O-])c2c(F)cccc2F)CC1 | -12% | nt | nt | nt | nt
Clc1ccccc1CSc1nc2ccncc2[nH]1 | -20% | 45µM* | -1% | 14% | 9%
SMILES | JMJD2A Tudor | G9a inh | HP1b binding inh | GLS inh | BAZ2B inh
Cc1ccc(-n2nc(CO)c(C(=O)NCCc3ccccc3)n2)cc1C | -22% | -1%[59 µM] | -13% | -11% | -4%
COc1ccc(C(=O)NCc2ccccn2)cc1 | -25% | -8%[59 µM] | 32% | -9% | 6%
O=C(c1ccc2c(c1)OCO2)N(Cc1ccco1)C1(C(=O)NC2CCCCC2)CCCCC1 | -22% | 79µM* | -10% | 9% | -6%
CCc1ccc(Nc2n[n+](-c3ccccc3)c(/C=C/c3ccccc3)s2)cc1 | nt | 40µM* | nt | nt | 28µM*
O=C1c2ccccc2C(=O)C1c1ccc(Cl)cc1 | -19% | 45µM* | 9% | 0% | ?
CCn1c(-c2sc(-c3ccccc3)nc2C)n[nH]c1=S | 18µM* | -128%[59 µM] | -6% | 0% | -8%
O=C(Nc1ccccc1Cl)c1cc(C2CCCCN2C(=O)c2cccs2)on1 (stereo not given) | nt | nt | nt | -9% | nt
Cc1oc2c(c(C)cc3oc(=O)c(CC(=O)NCCc4ccccc4)c(C)c32)c1C | -8% | -9%[59 µM] | 17% | -14% | -6%
CSc1nsc(SC)c1C(=O)NCCNS(=O)(=O)c1ccc(C)cc1 | -11% | 2.8µM* | 30% | 8% | 50µM*
Cc1cc(C(C2C(=O)CC(C)(C)CC2=O)C2C(=O)CC(C)(C)CC2=O)cc(C)c1OC(F)F | -25% | 32µM* | 4% | 4% | -12%
N#Cc1c(N)n(Cc2ccccc2)c(=O)c2cc([N+](=O)[O-])ccc12 | -14% | 24% | 3% | 16% | -1%
CCc1nc2c(OCc3ccc(F)c(F)c3)cccn2c1N(C)C(=O)c1cccs1 | nt | nt | nt | 1% | nt
COc1ccc(OCCn2cnc(Cl)c2Cl)cc1 | -17% | -25% | 8% | 6% | -35%
CCN(CC)C(=O)C1CCCN(Cc2sccc2C)C1 (stereo not given) | 3.5µM* | 32µM* | ? | 8% | 28µM*
O=C(NC(=S)Nc1ccc(N2CCOCC2)cc1)c1cncc(Br)c1 | -29% | ? | ? | 24% | ?
O=C(NCc1ccccn1)c1ccc(/C=N/O)nc1 | 18µM* | -5% | 23% | 23% | 45µM*
CCN(CC)CCP(=O)(c1ccccc1)c1ccccc1 | -15% | -2%[12.7 µM] | 14% | 2% | 12%
O=C(c1[nH]c(C(F)(F)F)nc1-c1ccccc1)N1CCC(Cc2ccccc2)CC1 | nt | nt | nt | 10% | nt
COc1cc(/C=C2/SC(=S)N(CCC(=O)Nc3cccnc3)C2=O)cc(OC)c1OC | nt | nt | nt | -8% | nt
N/C(=N\NS(=O)(=O)c1ccccc1C(F)(F)F)c1ccccn1 | 3% | nt | 57% | 29% | -8%
O=C(Nc1nc(-c2ccccn2)cs1)C1CCCC1 | ? | ? | -17% | 12% | 50µM*
O=C(OCC(=O)N1CCN(C(=O)c2ccco2)CC1)c1cc(-c2ccc(Cl)c(Cl)c2Cl)nc2ccccc12 | -13%[57.1 µM] | 79µM* | 14% | ? | -6%
c1ccc(CN2CCC(Nc3nc(-c4cccs4)nc4ccccc34)CC2)cc1 | ? | 35µM* | 3% | -6% | ?

Screening results from PubChem.
